# The sample as a whole holds a higher share of the strongest signals than the screen did.
# B1: Fm1D (Escherichia coli) (protein)
# chain: FSCNVDGGSSIGAGTTSVYVNLDPVIQPGQNLVVDLSQHISCWNDYGGWYDTDHINLVQGSAFAGSLQSYKGSLYWNNVTYPFPLTTNTNVLDIGDKTPMPLPLKLYITPVGAAGGVVIKAGEVIARIHMYKIATLGSGNPRNFTWNIISNNSVVMPTHHHHHH
# Experiments:
# Assay in all cases: glycan array binding signal (z-score within array); higher = stronger binding
# Conditions in all cases: glycan notation: IUPAC condensed, linker removed
# [1] = target: Fuc(a1-2)Gal(b1-3)GalNAc(b1-4)[Neu5Ac(a2-3)]Gal(b1-4)Glc
# Outline: (§1)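 The Consortium for Functional Glycomics database supplied 3228 glycan arrays, of which those lacking an available protein sequence were dropped. The binding signal, a within-array Z-score, was averaged across arrays of the same protein sequence and across linkers. Negative scores can be read as non-binding.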
# [2] = target: Fuc(a1-2)Gal(b1-4)GlcNAc(b1-3)Gal(b1-4)GlcNAc(b1-3)Gal(b1-4)GlcNAc
# Outline: as §1
# [3] = target: Fuc(a1-2)Gal(b1-4)[Fuc(a1-3)]GlcNAc(b1-3)[Neu5Ac(a2-6)Gal(b1-4)GlcNAc(b1-6)]Gal(b1-4)Glc
# Outline: as §1
# [4] = target: Fuc(a1-2)Gal6S(b1-4)Glc
# Outline: as §1
# [5] = target: Fuc(a1-2)Gal6S(b1-4)Glc6S
# Outline: as §1
# [6] = target: Fuc(a1-2)[Gal(a1-3)]Gal(b1-4)GlcNAc(b1-2)Man(a1-3)[Fuc(a1-2)[Gal(a1-3)]Gal(b1-4)GlcNAc(b1-2)Man(a1-6)]Man(b1-4)GlcNAc(b1-4)GlcNAc
# Outline: as §1
# [7] = target: Fuc(a1-2)[Gal(a1-3)]Gal(b1-4)GlcNAc(b1-2)Man(a1-3)[Fuc(a1-2)[Gal(a1-3)]Gal(b1-4)GlcNAc(b1-2)Man(a1-6)]Man(b1-4)GlcNAc(b1-4)[Fuc(a1-6)]GlcNAc
# Outline: as §1
# [8] = target: Fuc(a1-2)[GalNAc(a1-3)]Gal(b1-3)GlcNAc
# Outline: as §1
# [9] = target: Fuc(a1-3)[Gal(b1-4)]GlcNAc(b1-6)GalNAc
# Outline: as §1
# [10] = target: Gal(a1-3)Gal
# Outline: as §1
# [11] = target: Gal(a1-3)[Gal(a1-4)]Gal(b1-4)GlcNAc
# Outline: as §1
# [12] = target: Gal(b1-3)GalNAc
# Outline: as §1
# [13] = target: Gal(b1-3)GlcNAc(b1-6)GalNAc
# Outline: as §1
# [14] = target: Gal(b1-3)GlcNAc(b1-6)[Gal(b1-3)]GalNAc
# Outline: as §1
# [15] = target: Gal(b1-3)[GlcNAc(b1-6)]GalNAc
# Outline: as §1
# [16] = target: Gal(b1-3)[Neu5Ac(a2-6)]GalNAc
# Outline: as §1
# [17] = target: Gal(b1-4)GlcNAc(b1-2)Man(a1-6)[Man(a1-3)]Man(b1-4)GlcNAc(b1-4)GlcNAc
# Outline: as §1
# [18] = target: Gal(b1-4)GlcNAc(b1-2)[Gal(b1-4)GlcNAc(b1-4)]Man(a1-3)[GlcNAc(b1-4)][Gal(b1-4)GlcNAc(b1-2)Man(a1-6)]Man(b1-4)GlcNAc(b1-4)GlcNAc
# Outline: as §1
# [19] = target: Gal(b1-4)GlcNAc(b1-2)[Gal(b1-4)GlcNAc(b1-6)]Man(a1-6)[GlcNAc(b1-4)][Gal(b1-4)GlcNAc(b1-2)Man(a1-3)]Man(b1-4)GlcNAc(b1-4)GlcNAc
# Outline: as §1
# [20] = target: Gal(b1-4)GlcNAc(b1-3)Gal(b1-4)GlcNAc(b1-2)Man(a1-3)[Gal(b1-4)GlcNAc(b1-3)Gal(b1-4)GlcNAc(b1-2)Man(a1-6)]Man(b1-4)GlcNAc(b1-4)GlcNAc
# Outline: as §1
# [21] = target: Gal(b1-4)GlcNAc(b1-3)Gal(b1-4)GlcNAc(b1-6)[Gal(b1-3)]GalNAc
# Outline: as §1
# [22] = target: Gal(b1-4)GlcNAc(b1-6)[Gal(b1-3)]GalNAc
# Outline: as §1
# [23] = target: Gal3S(b1-3)GlcNAc
# Outline: as §1
# [24] = target: GlcA(b1-3)Gal
# Outline: as §1
# [25] = target: GlcNAc(b1-2)[GlcNAc(b1-4)]Man(a1-3)[GlcNAc(b1-4)][GlcNAc(b1-2)[GlcNAc(b1-6)]Man(a1-6)]Man(b1-4)GlcNAc(b1-4)[Fuc(a1-6)]GlcNAc
# Outline: as §1
# [26] = target: GlcNAc(b1-3)Gal(b1-4)GlcNAc(b1-6)[Gal(b1-3)]GalNAc
# Outline: as §1
# [27] = target: GlcNAc(b1-6)Gal(b1-4)GlcNAc
# Outline: as §1
# [28] = target: Kdn(a2-3)Gal(b1-3)GalNAc
# Outline: as §1
# [29] = target: Neu5Ac(a2-3)Gal(b1-3)GalNAc6S
# Outline: as §1
# [30] = target: Neu5Ac(a2-3)Gal(b1-4)GlcNAc(b1-3)Gal(b1-4)GlcNAc(b1-6)[Gal(b1-3)]GalNAc
# Outline: as §1
binder,measurement,setting,value
B1,glycan array binding signal (z-score),[1],-0.146
same,glycan array binding signal (z-score),[2],-0.144
same,glycan array binding signal (z-score),[3],-0.143
same,glycan array binding signal (z-score),[4],-0.149
same,glycan array binding signal (z-score),[5],-0.14
same,glycan array binding signal (z-score),[6],-0.142
same,glycan array binding signal (z-score),[7],-0.143
same,glycan array binding signal (z-score),[8],-0.146
same,glycan array binding signal (z-score),[9],-0.139
same,glycan array binding signal (z-score),[10],-0.142
same,glycan array binding signal (z-score),[11],-0.125
same,glycan array binding signal (z-score),[12],2.2
same,glycan array binding signal (z-score),[13],-0.12
same,glycan array binding signal (z-score),[14],3.7
same,glycan array binding signal (z-score),[15],4.94
same,glycan array binding signal (z-score),[16],3.04
same,glycan array binding signal (z-score),[17],-0.144
same,glycan array binding signal (z-score),[18],-0.147
same,glycan array binding signal (z-score),[19],-0.151
same,glycan array binding signal (z-score),[20],-0.138
same,glycan array binding signal (z-score),[21],3.82
same,glycan array binding signal (z-score),[22],10.7
same,glycan array binding signal (z-score),[23],-0.132
same,glycan array binding signal (z-score),[24],-0.143
same,glycan array binding signal (z-score),[25],-0.144
same,glycan array binding signal (z-score),[26],4.57
same,glycan array binding signal (z-score),[27],-0.134
same,glycan array binding signal (z-score),[28],-0.14
same,glycan array binding signal (z-score),[29],-0.141
same,glycan array binding signal (z-score),[30],1.11
